An excerpt weighted towards active compounds, which were near 13% of everything screened.
4MU fluor: qHTS Assay for Spectroscopic Profiling in 4-MU Spectral Region; compound autofluorescence, 340/450 nm, 4-MU equivalents; stronger effect = higher value; max dye-equivalent concentration, M; actives 11% (n = 59,000); in the data active = max dye-equivalent concentration above about 10 nM; inconclusive = mostly about 1.1 nM to 9.6 nM
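Compounds in 100 mM Tris, pH 8.0, incubated 15 min at room temperature, then fluorescence read at 340 nm excitation/450 nm emission. Signal converted to 4-MU dye-equivalent concentration using an on-plate six-point 4-MU standard curve.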
A350 autofl: qHTS Assay for Spectroscopic Profiling in A350 Spectral Region | Compound autofluorescence, 340/450 nm, Alexa 350 dye-equivalents; stronger effect = higher value | max dye-equivalent concentration, M | AID 590, 2007 | actives 11% (n = 59,000); in the data active = max dye-equivalent concentration above about 10 nM; inconclusive = mostly about 1.1 nM to 9.6 nM
HADH2 inhib: qHTS Assay for Inhibitors of HADH2 (Hydroxyacyl-Coenzyme A Dehydrogenase, Type II) | 3-hydroxyacyl-CoA dehydrogenase type-2 (Homo sapiens), Q99714 | recombinant HADH2, NADH fluorescence, beta-hydroxybutyryl-CoA | Potency, µM (doses to about 57.1 µM), for inactives: top-dose activity change, negative = inhibition, hits mostly inhibitors | actives 3.4% (n = 73,000) | AID 886, 2007; also: potency is read from the fitted curve at half-maximal effect; % is scaled to controls: 0 for no effect and ±100 for the full control effect; nearly all actives have a fitted effect of over 60% in size
Target sequence (Q99714 whole entry, looked up, one chain of several): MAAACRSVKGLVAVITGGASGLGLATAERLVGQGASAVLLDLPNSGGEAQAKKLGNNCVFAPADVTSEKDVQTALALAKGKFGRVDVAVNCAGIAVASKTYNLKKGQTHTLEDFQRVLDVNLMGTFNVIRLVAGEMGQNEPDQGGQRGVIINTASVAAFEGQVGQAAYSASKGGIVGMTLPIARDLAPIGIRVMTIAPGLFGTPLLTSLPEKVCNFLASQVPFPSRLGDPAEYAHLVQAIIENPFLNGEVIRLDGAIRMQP
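Activity measured as NADH fluorescence gain (360/450 nm), taken as the change between first and last reads of a 4-min kinetic run. Conditions: pH 9.0 Tris buffer, 20 nM E. coli-expressed His-tagged enzyme, 1 mM NAD+, 90 uM beta-hydroxybutyryl-CoA; 15-min compound preincubation.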
HSD17B inh: qHTS Assay for Inhibitors of HSD17B4, hydroxysteroid (17-beta) dehydrogenase 4 | 3-hydroxyacyl-CoA dehydrogenase type-2 (Homo sapiens), Q99714 | actives 7.6% (n = 75,000) | Potency, µM (titrated, usually from 57.1 µM), for inactives: at the highest dose activity change, negative = inhibition, usual class: inhibitors | recombinant HSD17B10, NADH fluorescence kinetic;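 also: the protocol describes HADH2 (HSD17B10) and not the HSD17B4 of the title; potency is read from the fitted curve at half-maximal effect; % is scaled to controls: 0 for no effect and ±100 for the full control effect; nearly all actives have a fitted effect of over 70% in size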
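Enzyme plus compound, 15 min room temperature; substrate mix added (NAD+ 1 mM, beta-hydroxybutyryl-CoA 90 uM final); plates read kinetically for NADH fluorescence. HADH2 was His-tagged, E. coli-derived, 20 nM.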
AID923: qHTS Assay for Allosteric/Competitive Inhibitors of Caspase-1: Spectroscopic Profiling in AFC Spectral Region; compound fluorescence, AFC spectral region (405/520 nm); Potency, µM (titrated, usually from 57.5 µM), inactives show at the highest dose fluorescence increase, hits mostly activators; actives 1.1% (n = 75,000); also: potency is read from the fitted curve at half-maximal effect; 0% is about no effect
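Titrations up to 57 uM read every 20 sec for 3 min (405/520 nm) with 50 nM caspase 1 and 5 uM Ac-WEHD-AFC, pH 7.5 HEPES buffer. Fluorescence-vs-time intercept gave baseline, scaled against on-plate AFC standard.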
* hit, by the source's call; ! = not active in a repeat; [ ] = another dose, or the depositor's remark. Unless noted, calls follow the shape of the dose curve; as a rule, active = well fitted curve in the direction sought with a large enough effect; inconclusive = small, poorly fitted or top-dose-only effect, or another doubt; inactive = no such curve, though single readings can be large; an effect the other way counts as inactive or inconclusive.

Screening CCOC(=O)C1CCN(CC(=O)Nc2c(C(=O)OC)[nH]c3cccc(C)c23)CC1 returned 4MU fluor inactive, A350 autofl inconclusive, HADH2 inhib -16%, HSD17B inh inconclusive and AID923 1%.
CN1CCC(=C2c3ccccc3Sc3ccccc32)CC1 was read as 4MU fluor inactive, A350 autofl inactive, HADH2 inhib 2%[25.6 µM], HSD17B inh 9% and AID923 3%.
`Cc1ccc(S(=O)(=O)Nc2ccc3nc(-c4cccn4C)[nH]c3c2)cc1` gave 4MU fluor inactive, A350 autofl inactive, HADH2 inhib 35%, HSD17B inh -2% and AID923 0%.
CC(=O)N1CN(CCCn2ccnc2)Cc2c1sc1c2CCCC1 was read as 4MU fluor inactive, A350 autofl inconclusive, HADH2 inhib -1%, HSD17B inh 9% and AID923 3%.
For O=C(O)CSCc1cccc2ccccc12 the results were 4MU fluor inactive, A350 autofl inactive, HADH2 inhib 9%[11.4 µM], HSD17B inh 6%[11.4 µM] and AID923 3%[11.5 µM].
C=C(C)C(=O)OCC(C)O (configuration not stated) was read as HADH2 inhib 9%, HSD17B inh 13% and AID923 3%.
CN1C2C=C3C(C#N)=C(N)C(C#N)(C#N)[C@@H](c4ccsc4)[C@@H]3C1CC2 (some centres not stated) was read as 4MU fluor 1.1e-07M* and A350 autofl 1.3e-07M*.
C=CCn1c(=O)c(C(=O)Nc2ccccc2OC)c(O)c2ccccc21 was read as HADH2 inhib 0%[11.4 µM], HSD17B inh -1% and AID923 1%.
For COC(=O)c1[nH]c2cccc(OC)c2c1NC(=O)CN1CC2(C)CC1CC(C)(C)C2 (configuration not stated) the results were 4MU fluor inconclusive, A350 autofl inconclusive, HADH2 inhib inconclusive, HSD17B inh 25µM* and AID923 -1%.
Screening O=C(NCc1ccccn1)c1c(O)c2cccc3c2n(c1=O)CC3 returned 4MU fluor 1.9e-08M*, A350 autofl 2e-08M*, HADH2 inhib 5%, HSD17B inh 1% and AID923 0%.
For COc1nc(-c2ccccc2)ccc1-c1noc(C)n1 the results were 4MU fluor inactive, A350 autofl inconclusive, HADH2 inhib 149%, HSD17B inh 32µM* and AID923 0%.
`CCOC(=O)CCc1c(C)c2ccc(OC(C)C(=O)OCC)c(C)c2oc1=O` (configuration not stated) gave 4MU fluor 1.2e-08M*, A350 autofl 1.1e-08M*, HADH2 inhib 25µM*, HSD17B inh 25µM* and AID923 0%.
OCCOCCNc1ncnc2c1cnn2-c1ccc(Cl)cc1 was read as 4MU fluor 1.4e-08M* and A350 autofl inconclusive.
For C[C@@H]1c2cccc(O)c2C(O)=C2C(=O)[C@@]3(O)C(O)=C(C(N)=O)C(=O)[C@@H](N(C)C)[C@@H]3[C@@H](O)[C@@H]21 the results were 4MU fluor inconclusive, A350 autofl inconclusive, HADH2 inhib 13µM*!, HSD17B inh inconclusive and AID923 2%[25.7 µM].
CC(C)C(=O)C(C)(C)CCc1ccccn1 was read as 4MU fluor inactive, A350 autofl inactive, HADH2 inhib 13%[11.4 µM], HSD17B inh 8%[11.4 µM] and AID923 1%[11.5 µM].
Screening CC(C)NCC(O)COc1ccc(CCOCC2CC2)cc1 (configuration not stated) returned 4MU fluor 1.7e-08M* and A350 autofl 1.9e-08M*.
Screening C=C1C2CC[C@@]3(C)C(c4ccoc4)OC(=O)C[C@@]13OC1CC(=O)C(C)(C)C(CC(=O)OC)[C@]12C (some centres not stated) returned HSD17B inh -5% and AID923 3%.
For O=c1cnc2cnc(Oc3ccccc3)nc2n1Cc1ccc(F)cc1 the results were 4MU fluor inactive, A350 autofl inactive, HADH2 inhib 3%, HSD17B inh 0% and AID923 2%.
